The results in this text go back to paper PMC5540273 (PLoS ONE, 2017).

One assay concerns T1, ADCK3.
T1 construct: gene CABC1

A further assay deals with T2, AMPK-alpha1.
T2 construct: gene PRKAA1

The test system of the next assay is T3, ARK5.
T3 construct: gene NUAK1

For the next assay, the system named is T4, ASK1.
T4 construct: gene MAP3K5

The next assay concerns T5, ASK2.
T5 construct: gene MAP3K6
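Note: kd values determined as follow-up on hits from a single-replicate KINOMEscan panel screen.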

Regarding `COc1ccccc1-c1ccc2c(NC(=O)C3CC3)n[nH]c2n1` [SB-711239], in the assay on ABL1-phosphorylated, the Kd is greater than 10 µM.

In the assay with ABL1-phosphorylated, `O=C1NC(=O)C(N2CCc3ccccc32)=C1c1ccccc1Cl` [SB-373598] showed a Kd greater than 10 µM.

`COc1ccc(C2=C(Nc3cccc(C(=O)O)c3)C(=O)NC2=O)cc1` [SB-390765]: the Kd in the assay on ACVR1 was greater than 10 µM.

In the case of `Cn1ccc2ncnc(Oc3cccc(C(=O)Nc4ccccc4)c3)c21`, in the assay with ACVR1, the Kd was greater than 10 µM.

`CC1=C(C(=O)Nc2cc3cn[nH]c3cc2F)C(c2ccc(C(F)(F)F)cc2)CC(=O)N1` (stereo not shown) [GSK429286] returned a Kd with ACVR2A greater than 10 µM.

As to `COc1cccc(NC(=O)NC2CCN(c3ccnc(Nc4ccc(F)cc4)n3)C2)c1` (stereo not shown) [GSK1379721], the Kd in the assay on ACVR2A was greater than 10 µM.

In the assay on ADCK3, `NC(=O)c1nnc2ccccc2c1N` registered a Kd greater than 10 µM.

Compound `Cc1c(O)cccc1Nc1ccnc2ccc(C(F)(F)F)cc12.Cl` [GW466413] came in with a Kd with ADCK4 of 0.51 µM.

As for `Cc1cc(N2Cc3ccccc3C2)nc(Nc2ccc(S(=O)(=O)N3CCOCC3)cc2)n1.Cl` [GSK1669917], the Kd with AKT1 was greater than 10 µM.

`CCCc1ccc(S(=O)(=O)NC2CCN(c3ccnc(Nc4ccc(F)cc4)n3)C2)cc1` (stereo not shown) [GSK1379715] came in with a Kd with AKT2 greater than 10 µM.

Take `CS(=O)(=O)c1ccc(-c2nc3n(c2-c2ccncc2)CCC3)cc1` [SKF-105942]: the Kd in the assay on AKT2 is greater than 10 µM.

Consider `Cc1c(Cn2ccn3c(=O)cc(N4CCOCC4)nc23)cccc1C(F)(F)F` [GSK2289044], for which, in the assay with AKT3, the Kd was greater than 10 µM.

In turn, `Nc1nc(-c2nccs2)c(-c2ccnc3ccccc23)s1` [GW693542] yielded a Kd with AKT3 greater than 10 µM.

For `Cc1nnc(-c2ccc3occ(-c4ccc(S(C)=O)cc4)c3c2)[nH]1` (stereo not shown), the Kd with AMPK-alpha1 is greater than 10 µM.

For the compound `Cc1ccc(-c2cc(-c3c[nH]nc3-c3ccccn3)ccn2)cc1` [GW684088], the Kd in the assay on ARK5 was greater than 10 µM.

In turn, `CC(C)(C)c1ccc(C(=O)Nc2cn3cc(-c4cccnc4)ccc3n2)cc1` had a dissociation constant (Kd) in the assay with ASK1 of 0.064 µM.

As for `CC(C)(C)c1ccc(C(=O)Nc2cn3cc(Cl)ccc3n2)cc1`, in the assay on ASK1, binding was characterised by a dissociation constant (Kd) of 1.5 µM.

`CSc1nn2c(=O)cc(N3CCOCC3)nc2n1Cc1cccc(C(F)(F)F)c1C` [GSK2363608] showed a Kd with ASK2 greater than 10 µM.

With `O=c1cc(N2CCOCC2)nc2n(Cc3cccc(Cl)c3Cl)ccn12` [GSK2286295], the Kd with AXL was greater than 10 µM.
